Sfp inh: blocks B. subtilis Sfp PPTase activity; Biochemical Sfp PPTase activity, qHTS; Q9F4F7; AID 1490; actives 3.5% (n = 310,000); Potency, µM, inactives show largest response in the series, negative = inhibition, most hits filed as inhibitors; active = well fitted curve in the direction sought with a large enough effect; inconclusive = small, poorly fitted or top-dose-only effect, or another doubt; inactive = no such curve, though single readings can be large; an effect the other way counts as inactive or inconclusive;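 note: the enzyme is Sfp with the accession as filed and its product quenches rhodamine fluorescence; potency is the fitted concentration of half-maximal effect; 0% = enzyme reaction without inhibitor and -100% = no enzyme wells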
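With Hepes-Na pH 7.6 buffer containing 10 mM MgCl2, Sfp (15 nM) modified BHQ-2-YbbR (12.5 uM) using rhodamine-CoA (5 uM). Two reads 30 minutes apart at 525/598 nm yielded each well's rate.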
KDM4E inh: inhibitors of human JMJD2E histone demethylase | actives 1.6% (n = 230,000) | JMJD2E catalytic domain, FDH-coupled NADH fluorescence (FDH is formaldehyde dehydrogenase) | Potency, µM (highest dose often 57.1 µM), without a hit: at the highest dose activity change, negative = inhibition, hits mostly inhibitors;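 note: potency is the fitted concentration of half-maximal effect; 0% = wells with enzyme and -100% = buffer wells without enzyme; nearly all actives have a fitted effect of over 50% in size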
Target sequence (B2RXH2 1-337 limits assumed): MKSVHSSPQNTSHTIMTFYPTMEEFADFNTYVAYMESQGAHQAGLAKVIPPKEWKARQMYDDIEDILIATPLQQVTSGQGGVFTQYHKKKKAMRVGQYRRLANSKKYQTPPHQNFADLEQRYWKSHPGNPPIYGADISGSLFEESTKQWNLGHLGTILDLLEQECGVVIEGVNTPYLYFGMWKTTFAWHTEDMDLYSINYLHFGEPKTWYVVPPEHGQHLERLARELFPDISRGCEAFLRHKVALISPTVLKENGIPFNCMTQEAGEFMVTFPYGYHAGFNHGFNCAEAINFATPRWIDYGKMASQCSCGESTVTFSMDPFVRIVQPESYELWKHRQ
NPSR antagonist: neuropeptide S receptor (human) antagonism, cAMP. CHO-NPSR cells, cAMP TR-FRET, antagonist mode. Potency, µM (titrated, usually from 38.3 µM), for inactives: top-dose activity change, negative = inhibition, most hits filed as inhibitors. AID 1461. actives 1% (n = 220,000). Q6W5P4; active = well fitted curve in the direction sought with a large enough effect; inconclusive = small, poorly fitted or top-dose-only effect, or another doubt; inactive = no such curve, though single readings can be large; an effect the other way counts as inactive or inconclusive; note: potency is the fitted concentration of half-maximal effect; nearly all actives have a fitted effect of over 50% in size
Target sequence (Q6W5P4 whole entry, looked up): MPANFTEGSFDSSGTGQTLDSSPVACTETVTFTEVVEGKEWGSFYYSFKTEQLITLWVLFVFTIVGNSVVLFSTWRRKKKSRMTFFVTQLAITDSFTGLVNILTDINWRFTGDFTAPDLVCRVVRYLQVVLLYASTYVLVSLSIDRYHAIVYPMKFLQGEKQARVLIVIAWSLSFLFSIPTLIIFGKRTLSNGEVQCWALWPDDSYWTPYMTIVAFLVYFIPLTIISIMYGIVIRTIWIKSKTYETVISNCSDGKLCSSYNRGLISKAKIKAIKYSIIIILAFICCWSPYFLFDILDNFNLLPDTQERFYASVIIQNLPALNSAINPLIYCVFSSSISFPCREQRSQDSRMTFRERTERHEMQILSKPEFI
ALDH1A1 inh: blocks purified human ALDH1A1 activity; Purified ALDH1A1, NADH fluorescence, propionaldehyde substrate; Potency, µM (top dose mostly 75.3 µM), for the others: at the top dose activity, negative = inhibition, most hits filed as inhibitors; actives 7.3% (n = 220,000);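 note: potency is the fitted concentration of half-maximal effect; plate controls were no enzyme wells and a reference inhibitor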
GoLoco inh red: RGS12 GoLoco-Gai1 interaction inhibition; actives 0.44% (n = 230,000); Potency, µM (series often up to 61.6 µM), inactives show at the top dose activity, negative = inhibition, actives largely listed as inhibitors; P63096; Gai1:RGS12 GoLoco peptide FP, rhodamine, 10 min; active = well fitted inhibition curve with a large enough effect, not every such curve was filed as active; inactive = no such curve, though single readings can be large or run the other way; note: potency is the fitted concentration of half-maximal effect; nearly all actives have a fitted effect of over 30% in size
Coupling enz: inhibits coupling enzyme system, counter-screen for aldolase hits. actives 0.67% (n = 290,000). activity change, negative = inhibition, % at 58.2 µM, hits read low. coupling enzyme system counterscreen, AmpLite Red fluorescence; in the data active = activity change below about -30%
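Compounds tested against the coupling enzymes alone at 57.5 uM final; readout was AmpLite Red fluorescence (525/598 nm) after 20 min at RT.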
Numbers without * were called inactive; [ ] = another dose, or the depositor's remark. A selection: hits, their analogues and other compounds. The true share with any hit is near 8.5%. Unless noted, calls come from the whole dose curve; as a rule, active = well fitted inhibition curve with a large enough effect (not every such curve was filed as active); inconclusive = small, poorly fitted or top-dose-only effect, or another doubt; inactive = no such curve, though single readings can be large or run the other way. Unless noted, % is set by controls: 0 for no effect and ±100 for the full control effect.

How did COc1ccc(C(=O)N2CC3(CC(c4cccc([N+](=O)[O-])c4)=NO3)C[C@H]2C(=O)NCC(N)=O)cc1 (some centres not stated) do in these assays?
Sfp inh: 14%; KDM4E inh: 2%; NPSR antagonist: 7%[46.1 µM]; ALDH1A1 inh: 11µM*; GoLoco inh red: -11%; Coupling enz: -1

What do the screens show for `O=S(=O)(c1ccccc1)c1nc(-c2cccs2)oc1NCC1CCCO1` (configuration not stated)?
Sfp inh: 56µM*; KDM4E inh: inconclusive; NPSR antagonist: -14%[46.1 µM]; ALDH1A1 inh: inconclusive; GoLoco inh red: -13%; Coupling enz: 3

How did NC(=O)c1sc2nc(-c3cccnc3)ccc2c1N do in these assays?
Sfp inh: inconclusive; KDM4E inh: -7%; NPSR antagonist: -15%; GoLoco inh red: -9%; Coupling enz: 2

How did CN=C1NN=C(c2cc(C)n(-c3ccc(Cl)cc3)c2C)CS1 do in these assays?
Sfp inh: 35µM*; KDM4E inh: inconclusive; NPSR antagonist: -7%; ALDH1A1 inh: 8.9µM*; GoLoco inh red: 19%; Coupling enz: -2

Results for Cc1nc(Nc2ccccc2)sc1-c1ccccc1 ?
Sfp inh: inconclusive; KDM4E inh: 3%; NPSR antagonist: -24%[46.1 µM]; ALDH1A1 inh: 22µM*; Coupling enz: -10

What do the screens show for `O=C(O)CSc1nnc2c3ccccc3c3ccccc3c2n1`?
ALDH1A1 inh: inconclusive; GoLoco inh red: 12%[14.2 µM]

Results for O=S1(=O)CCC(n2nccc2-c2ccccc2)C1 (configuration not stated) ?
Sfp inh: 2%; Coupling enz: 2

How did COC(=O)C1=C(C)NC(C)=C(C(=O)OCCNCc2ccccc2)C1c1cccc([N+](=O)[O-])c1 (configuration not stated) do in these assays?
Sfp inh: -15%; ALDH1A1 inh: -8%; GoLoco inh red: 6%; Coupling enz: -3

Results for CCN(CC)S(=O)(=O)c1ccc(OC)c(NC(=O)Cn2cnc3c2c(=O)n(C)c(=O)n3C)c1 ?
Sfp inh: 15%; KDM4E inh: 4%; NPSR antagonist: -22%; ALDH1A1 inh: 2%; GoLoco inh red: -6%; Coupling enz: 4

How did CSc1nncc(/C(C)=N\Nc2cccc(C)c2)n1 do in these assays?
Sfp inh: -14%; KDM4E inh: 8%; NPSR antagonist: -3%[46.1 µM]; ALDH1A1 inh: 8.9µM*; GoLoco inh red: -31%; Coupling enz: -1

What do the screens show for `COCCn1nnnc1CN1CCC(NC(=O)c2ccc(Br)cc2)CC1`?
Sfp inh: 15%; KDM4E inh: 6%; NPSR antagonist: -1%[46.1 µM]; ALDH1A1 inh: 5%; GoLoco inh red: 0%; Coupling enz: 2

What do the screens show for `COc1ccc(NC(=O)N2CC[C@@]3(CCCN(C(=O)c4cnccn4)C3)C2)cc1`?
Sfp inh: 15%; ALDH1A1 inh: -2%; GoLoco inh red: 2%; Coupling enz: 1

What do the screens show for `Cc1ccccc1OCC(=O)NN1C(=O)C2C3C=CC(O3)C2C1=O` (configuration not stated)?
Sfp inh: 50µM*; KDM4E inh: -2%; NPSR antagonist: 16%; ALDH1A1 inh: 8.9µM*; GoLoco inh red: -29%; Coupling enz: 1

Results for COc1ccc(NC(=O)CN2C(=O)/C(=C3\SC(=S)N(C4CCS(=O)(=O)C4)C3=O)c3ccccc32)cc1 (configuration not stated) ?
Sfp inh: 14µM*; KDM4E inh: -8%; NPSR antagonist: -1%; GoLoco inh red: 1%; Coupling enz: 1

What do the screens show for `O=C(CCN1C(=O)[C@@H]2Cc3ccccc3CN2C1=O)NCc1ccc(Cl)cc1`?
Sfp inh: 12%

What do the screens show for `COc1ccc(/C=N/NC(=S)Nc2c(C)n(C)n(-c3ccccc3)c2=O)cc1OC`?
Sfp inh: 45µM*; KDM4E inh: -11%; NPSR antagonist: -19%; ALDH1A1 inh: -3%; GoLoco inh red: 9%; Coupling enz: 1

How did Cc1ccc(/C=C/C(=O)O)cc1S(=O)(=O)NCc1ccco1 do in these assays?
Sfp inh: 40µM*; KDM4E inh: 1%; NPSR antagonist: -2%; ALDH1A1 inh: inconclusive; GoLoco inh red: 7%; Coupling enz: -2

What do the screens show for `Nc1[nH]n(-c2ccccc2)c(=O)c1N=Nc1ccccc1`?
Sfp inh: 9%; KDM4E inh: 0%; NPSR antagonist: 46%; ALDH1A1 inh: 0%; GoLoco inh red: 2%; Coupling enz: 1

What do the screens show for `COc1ccccc1C(=O)C1CCCN(C(=O)CCc2ccccn2)C1` (configuration not stated)?
Sfp inh: -12%; KDM4E inh: -12%; NPSR antagonist: -11%; ALDH1A1 inh: 18µM*; GoLoco inh red: -16%; Coupling enz: -3

Results for Cc1ccc(-c2csc3ncnc(-n4nc(C)cc4N)c23)cc1 ?
Sfp inh: -9%; KDM4E inh: -1%; NPSR antagonist: -13%[46.1 µM]; ALDH1A1 inh: 2µM*; GoLoco inh red: 2%; Coupling enz: 3

Results for CCCc1cc(=O)oc2cc(OCc3ccc(C(=O)O)cc3)ccc12 ?
Sfp inh: -4%; Coupling enz: 18

How did COc1ccc(-c2nn(-c3ccccc3)cc2/C=C(\C#N)S(=O)(=O)c2ccccc2)cc1OC do in these assays?
Sfp inh: -6%; KDM4E inh: 17%; NPSR antagonist: -2%; ALDH1A1 inh: 8.9µM*; GoLoco inh red: 13%; Coupling enz: 1

How did COC(=O)c1cccc(OCC(O)Cn2ccnc2)c1 (configuration not stated) do in these assays?
Sfp inh: 2%; KDM4E inh: inconclusive; NPSR antagonist: 12%[7.67 µM]; ALDH1A1 inh: 1%; GoLoco inh red: 4%; Coupling enz: 2

Results for CCCC[C@@H]1C[C@H]1C(NS(=O)(=O)c1cccc2cccnc12)c1ccc(-c2ccccc2)cc1 (some centres not stated) ?
Sfp inh: -18%; KDM4E inh: -14%; ALDH1A1 inh: -4%; GoLoco inh red: 2%; Coupling enz: 1

Results for COc1ccc(C2C(C#N)=C3NC(=O)c4c(sc5c4CCCCC5)N3C3=C2C(=O)CC(C)(C)C3)cc1 (configuration not stated) ?
Sfp inh: 56µM*; KDM4E inh: -25%; NPSR antagonist: inconclusive; ALDH1A1 inh: -3%; GoLoco inh red: 7%; Coupling enz: -19

What do the screens show for `COc1cccc(NC(=S)N2CCn3cccc3C2c2cccnc2)c1` (configuration not stated)?
Sfp inh: 9%; KDM4E inh: 0%; NPSR antagonist: -39%; ALDH1A1 inh: 14µM*; GoLoco inh red: 79%; Coupling enz: 1

How did Oc1ccc(N2CCN(Cc3c(-c4ccccc4)nc4ccccn34)CC2)cc1 do in these assays?
Sfp inh: 25µM*; Coupling enz: 1

Results for O=c1[nH]nc(SCc2nnc(-c3cccc(Cl)c3)o2)n1C1CCCCC1 ?
Sfp inh: 5%; KDM4E inh: 13%; NPSR antagonist: -20%; GoLoco inh red: -5%; Coupling enz: 5

Source: PubChem
